Compound activity: PubChem, National Center for Advancing Translational Sciences (NCATS)
Compounds with a hit are over-represented: about 8.1% of the library has one in this group of screens.
ClpP mod – qHTS Assay for Activators of ClpP. purified B. subtilis ClpP, FRET peptide cleavage, 20 min. 1.9% of 340,000 active. Potency, µM (doses to about 57.5 µM), for the others: at the top dose activity change, negative = active; active = well fitted falling curve with a large enough effect; inconclusive = small, poorly fitted or top-dose-only effect; inactive = no such curve, though single readings can be large or run the other way; also: the source files actives as falling curves though it sought activators and does not explain the sign; nearly all actives have a fitted effect of over 65% in size
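Purified B. subtilis ClpP, 10 microg/mL final in Tris/HCl pH8 with KCl, BSA, glycerol and Tween-20, cleaved an Abz/nitrotyrosine-quenched decapeptide. Fluorescence (ex 320, em 430) was read at 0 and 20 min at room temperature. Delta was normalized to 5.8 microM ADEP and DMSO/no-enzyme controls.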
Epigenetic derep – epigenetic control regulation, reporter derepression; Potency, µM (series often up to 53.9 µM), inactives show top-dose GFP activation, hits mostly activators; AID 1865; murine LDR cells, GFP reporter derepression, 30 h; 0.2% of 280,000 active; also: % of control where 0% means no effect; nearly all actives have a fitted effect of over 60% in size
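Murine LDR cells bearing a silenced CMV-driven GFP reporter were exposed to compound for 30 h at 37 C. After PBS washes, GFP-positive cells (20-120 um objects) counted by laser-scanning microplate cytometry.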
RORgamma inh – blocks mouse ROR gamma transcriptional activity; Drosophila S2 Gal4-RORgamma UAS-luciferase reporter, 20 h; 5.4% of 310,000 active; Potency, µM (top dose mostly 53.6 µM), for the others: at the highest dose activity change, negative = inhibition, most hits filed as inhibitors; P51450; also: % is scaled to controls: 0 for no effect and ±100 for the full control effect; nearly all actives have a fitted effect of over 60% in size
Target sequence (P51450 whole entry, looked up, the tested form may be a part): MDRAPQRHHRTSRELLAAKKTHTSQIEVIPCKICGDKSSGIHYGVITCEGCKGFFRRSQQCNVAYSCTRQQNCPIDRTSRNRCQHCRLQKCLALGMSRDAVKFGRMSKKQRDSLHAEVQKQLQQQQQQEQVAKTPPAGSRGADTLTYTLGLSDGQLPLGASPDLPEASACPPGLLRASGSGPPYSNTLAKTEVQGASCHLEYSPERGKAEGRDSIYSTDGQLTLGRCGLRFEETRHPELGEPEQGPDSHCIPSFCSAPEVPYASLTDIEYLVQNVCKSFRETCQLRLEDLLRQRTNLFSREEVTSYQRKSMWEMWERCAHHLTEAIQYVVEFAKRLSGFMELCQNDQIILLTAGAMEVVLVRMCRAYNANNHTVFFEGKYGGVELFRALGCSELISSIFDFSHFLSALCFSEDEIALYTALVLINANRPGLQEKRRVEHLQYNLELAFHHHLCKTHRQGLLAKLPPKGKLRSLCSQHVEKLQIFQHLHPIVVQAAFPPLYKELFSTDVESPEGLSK
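Luciferase reporter read in Schneider cells carrying Gal4-RORγ (mouse) and UAS-Photinus luciferase; cells given compound 1 h before 700 uM copper sulfate induction, then incubated 20 h at ambient temperature.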
Gal4-VP16 FLuc – Gal4-VP16 reporter inhibition counter-screen | Drosophila S2 Gal4-VP16 UAS-luciferase, luminescence, 20 h | Potency, µM (top dose mostly 53.6 µM), for the others: at the highest dose activity, negative = inhibition, actives largely listed as inhibitors | 3.5% of 310,000 active;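 also: Gal4-VP16 expression switched on by copper sulfate through the metallothionein promoter; % is scaled to controls: 0 for no effect and ±100 for the full control effect; nearly all actives have a fitted effect of over 50% in size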
PINK1 expr mod – PINK1 expression modulation | Potency, µM (top dose mostly 76.6 µM), without a hit: at the top dose activation (PINK1 increase), actives largely listed as activators | AID 624263 | 0.2% of 410,000 active | PINK1 immunofluorescence, high-content cytometry, 24 h; active = well fitted activation curve with a large enough effect; inconclusive = small, poorly fitted or top-dose-only effect; cell line not stated here; also: % of control where 0% means no effect; nearly all actives have a fitted effect of over 65% in size
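Compound titrations (5 concentrations, 24 h) on a stable cell line; DMSO and CCCP controls. Endpoint: fixed-cell PINK1 immunofluorescence with mitochondrial, cell and nuclear markers, scanned by microplate cytometer.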
Sfp inh – inhibitors of Bacillus subtilis Sfp phosphopantetheinyl transferase; Potency, µM, for inactives: largest response in the series, negative = inhibition, actives largely listed as inhibitors; 3.5% of 310,000 active; Biochemical Sfp PPTase activity, qHTS; AID 1490; Q9F4F7;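 also: the enzyme is Sfp with the accession as filed and its product quenches rhodamine fluorescence; 0% = enzyme reaction without inhibitor and -100% = no enzyme wells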
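With Hepes-Na pH 7.6 buffer containing 10 mM MgCl2, Sfp (15 nM) modified BHQ-2-YbbR (12.5 uM) using rhodamine-CoA (5 uM). Two reads 30 minutes apart at 525/598 nm yielded each well's rate.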
* = called active by the depositor; ? = inconclusive; . = not tested or not shown; [ ] = another dose, or the depositor's remark. Unless noted, calls follow the shape of the dose curve; as a rule, active = well fitted curve in the direction sought with a large enough effect; inconclusive = small, poorly fitted or top-dose-only effect, or another doubt; inactive = no such curve, though single readings can be large; an effect the other way counts as inactive or inconclusive. Potency is read from the fitted curve at half-maximal effect.

SMILES | ClpP mod | Epigenetic derep | RORgamma inh | Gal4-VP16 FLuc | PINK1 expr mod | Sfp inh
CCOc1ccc(CNC(=O)C2Cc3ccccc3N2C(=O)CC)cc1 (stereo not drawn) | 1% | 2% | . | . | 0% | .
O=C(N/N=C/c1cc(Br)c(O)c(Br)c1)c1cccc(C(F)(F)F)c1 | 0% | -1% | 6% | 6% | 0% | -24%
CCOc1ccccc1/C=N/n1c(C2CCCCC2)n[nH]c1=S | -2% | . | 4.5µM* | ? | 4% | -26%
O=C(/C=C\c1ccco1)Oc1cccc2cccnc12 | . | 8% | 1.4µM* | 4.5µM* | 1% | ?
O=C(COC(=O)c1ccc(O)cc1)c1ccc2c(c1)OCCO2 | -4% | . | . | . | 0% | .
CNC(=S)N1N=C(c2cccs2)CC1c1ccc(OC)cc1 (stereo not drawn) | 5% | . | 20µM* | -9% | 2% | 1%
CCOC(=O)/C(=N\Nc1cccc(Cl)c1)Sc1nnc(-c2ccc(OC)cc2)n1C | 0% | 0% | 3.5µM* | 11µM* | 1% | -4%
CCCCCCCCCCCC[n+]1ccc(C)c2ccccc21 | -18% | . | . | . | . | .
O=C(N/N=C/c1ccoc1)c1ccccc1O | -2% | . | 10µM* | 18µM* | 1% | -1%
COc1cc(CNCCO)cc(Cl)c1OCc1ccc(Cl)cc1Cl | . | 1% | -2% | -8% | -1% | 20µM*
Cc1cccc(/C=N/NC(=O)c2cc3c(s2)-c2ccccc2CC3)c1 | 28µM* | 3% | -43% | 4% | 6% | -9%
CCc1ccc(N2CC(C)Cn3c2nc2c3c(=O)n(CC(=O)O)c(=O)n2C)cc1 (stereo not drawn) | -12% | 0% | . | . | 3% | .
O=C(NNC(=S)NC1CCCCC1)c1ccccc1Br | -5% | . | 1.1µM* | ? | 2% | -2%
CC1=C(C(=O)Nc2ccc([N+](=O)[O-])cc2)C(c2cccc(C(F)(F)F)c2)NC(=S)N1c1ccccc1 (stereo not drawn) | -2% | 0% | ? | ? | ? | 14%
Cc1nc2ccccn2c(=O)c1NC(=O)c1ccc(F)c(F)c1 | -3% | -2% | . | . | 1% | .
N/C(=C\C(=O)c1cc(Cl)ccc1O)C(Cl)(Cl)Cl | -4% | 1% | 4µM* | ? | -1% | 3%
CCN(CC(=O)NCc1ccc(Cl)cc1)C(=O)c1cc(S(=O)(=O)N2CCOCC2)ccc1C | 14µM* | . | . | . | 1% | .
C=C(C)Cn1c(CCn2c3ccccc3c3ccccc32)n[nH]c1=S | -2% | 0% | ? | 1µM* | 2% | 6%
CCC(C)c1ccc(NC(=S)NCCn2cc(Cl)cn2)cc1 (stereo not drawn) | 2% | -1% | 3.2µM* | 10µM* | 7% | -20%
CCn1cc2nc(SCC(=O)Nc3ccc(C)cc3C)n(Cc3ccc(C)cc3)c(=O)c2n1 | 0% | 14% | . | . | 0% | .
Cc1ccccc1Nc1oc(-c2ccccc2)nc1-c1ccccc1 | . | 1% | 14% | -8% | . | -23%
COC(=O)c1ccccc1NC(=S)NC(=O)c1ccc2c(c1)OCO2 | -21% | . | 4% | ? | ? | -14%
CCOC(=O)C1=CN(CC2CCCO2)C=C(C(=O)OCC)C1c1ccccc1C(F)(F)F (stereo not drawn) | 1% | -2%[10.1 µM] | 8% | -5%[10 µM] | 6% | 40µM*
O=C(COc1ccccc1F)Nc1ccc2nc(SCC(=O)N3CCCC3)sc2c1 | -2% | -1% | . | . | -1% | .
N#Cc1cccc(-c2cc(-n3ccnc3)ncn2)c1 | . | 1% | -11% | 5% | 0% | -3%
COc1ccc(NC2C[C@H]3CCCC(=O)N4CC[C@@H](C2)[C@@H]34)cc1 (stereo partly drawn) | . | -2% | -2% | 0% | . | -8%
COc1ccc(C(=O)NC(=S)Nc2cc3oc4ccccc4c3cc2OC)cc1 | . | -1% | ? | 8% | 13% | -17%
O=c1c2cc(N3CCOCC3)ccc2[nH]c(=S)n1CCN1CCCC1 | -5% | 0% | 8% | 8% | 13%[38.3 µM] | -9%
CSc1nnc(-c2sc3cc(C(F)(F)F)cnc3c2-c2ccccc2)n1C | 32µM* | -3% | -17% | 0% | 1% | 7%
O=C(CCl)Nc1cccc(Oc2ccccc2)c1 | . | 0% | 10µM* | ? | 0% | 8%
